NALP3 yeast inh = NALP3 inflammasome inhibitors in reconstituted yeast, primary screen, luminescence, uHTS; inhibition, % at 10 µM; AID 2825, 2010; 0.39% of 330,000 active; Yeast reconstituted NLRP3/ASC/caspase-1, beta-gal luminescence, 24 h;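 active = inhibition of 50% or more; inactive = inhibition below 50%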;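 also: plate controls were induced DMSO wells for no effect and uninduced yeast grown without galactose for full effect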
CHT inh = inhibitors of human choline transporter CHT | High affinity choline transporter 1 (Homo sapiens), Q9GZV3 | 0.86% of 310,000 active | AID 488975, 2010 | B-score at 10 µM | CHT-expressing cells, membrane potential dye, choline response; stronger effect = lower value;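 active = B-score over 3 SD under the library average, and starting fluorescence ratio not unusually high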;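 also: choline stimulus applied at its EC90 after an EC20 pre-addition; B-score computed on integrated fluorescence ratio after choline addition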
Target sequence (Q9GZV3 whole entry, looked up): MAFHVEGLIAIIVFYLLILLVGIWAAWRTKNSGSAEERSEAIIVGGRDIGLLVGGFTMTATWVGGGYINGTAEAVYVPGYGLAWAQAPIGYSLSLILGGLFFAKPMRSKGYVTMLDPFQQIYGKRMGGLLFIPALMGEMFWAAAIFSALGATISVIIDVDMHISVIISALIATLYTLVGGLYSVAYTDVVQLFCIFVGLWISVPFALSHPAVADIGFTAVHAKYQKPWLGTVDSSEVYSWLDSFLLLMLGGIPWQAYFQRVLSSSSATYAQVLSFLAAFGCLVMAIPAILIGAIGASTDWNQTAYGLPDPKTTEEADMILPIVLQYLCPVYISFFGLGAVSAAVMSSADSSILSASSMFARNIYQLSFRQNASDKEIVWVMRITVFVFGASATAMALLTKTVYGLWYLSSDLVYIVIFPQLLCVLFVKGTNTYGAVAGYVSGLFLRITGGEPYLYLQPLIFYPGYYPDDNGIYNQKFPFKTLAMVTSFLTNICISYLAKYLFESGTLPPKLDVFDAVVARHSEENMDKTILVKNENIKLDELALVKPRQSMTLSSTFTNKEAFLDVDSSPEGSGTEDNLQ
NALP1 inh = NALP1 inflammasome inhibitors in reconstituted yeast, colorimetric, S. cerevisiae, triplicate retest | inhibition, % at 10 µM | S. cerevisiae NALP1/ASC/caspase-1 growth, X-gal OD620, 72 h | 0.61% of 280,000 active; in the data active = inhibition mostly above about 24%, no sharp cut-off; inactive = mostly below about 32%
Mot1-301 SUMO = yeast Mot1-301 growth rescue at high temperature, primary screen, SUMOylation pathway inhibitor project, S. cerevisiae, ATP luminescence, 38.5C | S. cerevisiae Mot1-301 growth rescue; percent above DMSO median, 100 means doubled | growth rescue, % at 18.8 µM | 1% of 320,000 active;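 active = every valid replicate shows activation above 250% relative to neutral control wells; inactive = the rest, any valid replicate at or below 250%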;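 also: OY570 slx delta 5 strain wells were the positive control but not used for scaling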
A1 inh = caspase 3/7 activation in MEF A1-2A-BIM cells, primary screen, A1 inhibitor project, cell-based, luminescence, HTS; caspase activation, % (no concentration beside the values); Caspase-Glo 3/7 luminescence, 3 h; percent of clofoctol response, vehicle zero; 0.066% of 330,000 active;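 active = over half of replicate activation scores above 10%, or exactly half above 10 with the replicate mean above 10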
CHT PAM = CHT positive allosteric modulators, primary screen, cell-based, membrane potential dye, choline EC20 | High affinity choline transporter 1 (Homo sapiens), Q9GZV3 | CHT-expressing cells; stronger effect = higher value; LV-AA mutant CHT in HEK293 cells | B-score at 10 µM | 0.49% of 310,000 active | AID 488977, 2010;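 active = initial fluorescence not abnormally high and integrated response B-score, plate-corrected, over 3 SD above library mean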
NALP3 yeast conf = NALP3 inhibitors retested in yeast, confirmation, luminescence, single concentration; shares compounds with NALP3 yeast inh; 81% of 1,300 active; AID 435006, 2010; yeast expressing human NALP3; inhibition, % at 10 µM; in the data active = inhibition above about 48%
Casp1 ASC ctr = CASP1-PYCARD signaling inhibition in yeast, confirmatory test, counterassay for NLRP3 inhibitor program, one-dose; shares compounds with NALP3 yeast inh; yeast expressing Caspase-1-ASC, luminescence counter screen; inhibition, % at 10 µM; 66% of 1,000 active
NALP3 yeast rt = NALP3 inhibitors in yeast, repeat test, confirmation, luminescence, single concentration, retest; shares compounds with NALP3 yeast inh; yeast expressing human NALP3, luminescence read-out; inhibition, % at 10 µM; 53% of 1,000 active; AID 488794, 2010
* = called active by the depositor; i = inactive; nt = no result given. Only some compounds are listed: those with a hit (about 3% of all), similar ones and a draw of the others. Rule as the data show it, unless noted: active = inhibition above about 50%; inactive = the rest.

SMILES	NALP3 yeast inh	CHT inh	NALP1 inh	Mot1-301 SUMO	A1 inh	CHT PAM	NALP3 yeast conf	Casp1 ASC ctr	NALP3 yeast rt
CCc1ccc(S(=O)(=O)/N=C2\C=C(NS(=O)(=O)c3ccccc3)C(=O)c3ccccc32)cc1	12	nt	14	nt	nt	nt	nt	nt	nt
COC(=O)COc1ccc(-c2ccc(F)cc2)cc1C=O	56*	i	21	217	1	i	55*	58*	28
O=C(Nc1ccccc1F)c1ccc2ncsc2c1	23	i	10	-17	-6	i	nt	nt	nt
CC(C)COC(=O)N1CCN(S(=O)(=O)c2ccc3c(c2)CCC3)CC1	53*	nt	nt	-2	-1	nt	51*	21	29
CCN(CC)c1ccc(Nc2nc(Cl)ncc2Br)cc1	54*	i	38	10	1	i	64*	54*	44
CN(C)c1ccc(-n2cccc2/C=C/[N+](=O)[O-])cc1	61*	i	-3	234	-1	i	65*	nt	nt
Cc1ccc(S(=O)(=O)Nc2cccc(C(=O)NCCCN3CCCC3=O)c2)cc1F	18	i	nt	6	0	i	nt	nt	nt
O=C(COc1ccc(F)cc1)Nc1cc(Cl)ccc1-n1cncn1	63*	i	nt	15	-1	i	70*	56*	49
O=C(COc1ncnc2ccccc12)c1ccc2c(c1)OCCO2	53*	i	-19	-18	-1	i	69*	44	45
CCCNC(=O)c1csc2c1CCCCC2	-3	i	0	-13	0	i	nt	nt	nt
CCC1CCCCN1CCCNC(=O)CN1C(=O)CSc2ccc(S(=O)(=O)N3CCOCC3)cc21 (centres undefined)	10	i	11	3	-1	i	nt	nt	nt
COc1cc([N+](=O)[O-])ccc1NC(=O)NCCCN1CCCC1=O	8	i	2	13	0	i	nt	nt	nt
CCOC(=O)c1c(N)c2cc([N+](=O)[O-])ccc2n1C	25	i	-11	439	0	i	nt	nt	nt
CCOC(=O)c1ccc2nc3c(cc2c1)CCS3	56*	i	-8	-19	-2	i	66*	66*	46
O=C(NCCCCc1ccccc1)c1cccc(Br)c1	53*	i	24	-2	1	i	69*	57*	40
NCCNC[C@@H]1COC2(CCCCCCCCCCC2)O1	59*	i	27	35	1	i	74*	nt	nt
O=C(COC(=O)CSc1ccc([N+](=O)[O-])cc1)NCc1cccs1	8	i	nt	66	0	i	nt	nt	nt
CCCCNC(=O)Oc1c(Br)cc2sc(=O)oc2c1Br	72*	i	nt	0	2	i	62*	nt	nt
N#C/C(=C\c1cccnc1)c1ccccn1	15	i	13	2	0	i	nt	nt	nt
Cc1ccc(NN2C(=O)C=C(c3ccc(Cl)cc3)C2=O)cc1	95*	i	7	572*	11*	i	47	nt	nt
COc1ccc(C(=O)C2CCCN(C/C=C/c3ccccc3OC)C2)c(OC)c1 (centres undefined)	23	i	-2	37	0	i	nt	nt	nt
O=C(CNC(=O)c1cccs1)Nc1ccncc1	-3	i	nt	-9	1	i	nt	nt	nt
CCOC(=O)c1ccc2c(c1)NCc1cccc(OC)c1O2	54*	i	19	20	-2	i	63*	46	42
CC(=O)N(/N=C1\Sc2ccccc2C1=O)c1cccc(C)c1	54*	i	17	9	-1	i	64*	30	30
CCOc1ccc(N2C=Nc3ccc(OCC)cc3C2)cc1	59*	i	36	42	0	i	61*	60*	51*
SMILES	NALP3 yeast inh	CHT inh	NALP1 inh	Mot1-301 SUMO	A1 inh	CHT PAM	NALP3 yeast conf	Casp1 ASC ctr	NALP3 yeast rt
Cc1ccc(CCNS(=O)(=O)c2cc(Br)cnc2N)cc1	-1	i	16	-8	0	i	nt	nt	nt
CC(=O)CSc1nnc(-c2ccc(S(=O)(=O)N3CCCC3)cc2)n1C	20	i	-1	65	-1	i	nt	nt	nt
Cc1ccccc1C(=O)NNC(=O)C1CC(=O)N(c2ccc3c(c2)OCCO3)C1 (centres undefined)	-21	nt	nt	-3	0	nt	nt	nt	nt
COc1ccc(CCc2nnc(NS(C)(=O)=O)s2)cc1	7	i	-3	-10	-1	i	nt	nt	nt
NC(=O)C[n+]1cccc2ccccc21	5	i	-3	-2	0	i	nt	nt	nt
Cc1[nH]c2ccccc2c1C(=O)/C=C/c1ccccc1	63*	i	-3	101	1	i	52*	80*	75*
O=C(NCCC(=O)N1CCN(S(=O)(=O)c2ccccc2Cl)CC1)Nc1ccccc1	17	nt	nt	-20	1	nt	nt	nt	nt
N#Cc1ccsc1NC(=O)c1cnccn1	-8	i	nt	-10	-1	i	nt	nt	nt
COC(=O)c1ccc(-c2nc3ccccc3[nH]2)cc1	63*	i	46	-26	-9	i	38	nt	nt
NS(=O)(=O)c1ccc(CNC(=O)c2ccc(S(=O)(=O)NCc3ccco3)cc2)cc1	-10	nt	nt	-12	0	nt	nt	nt	nt
CNC[C@H]1Oc2ccc(NC(=O)Nc3ccccc3)cc2CC(=O)N([C@H](C)CO)C[C@H]1C	4	nt	nt	-1	0	nt	nt	nt	nt
COC(=O)c1ccc(Nc2nc(N3CCOCC3)nc(N3CCOCC3)n2)cc1	30	i	-2	-12	-1	i	nt	nt	nt
CNc1nc2c(C)cccn2c(=O)c1C=NCc1ccccc1	3	i	15	-7	0	i	nt	nt	nt
COc1ccc(C(=O)N/N=C\C(C)=C\c2ccccc2)cc1OC	-2	i	nt	-9	0	i	nt	nt	nt
CCOc1c2ccoc2nc2c(OC)c(OC)ccc12	50*	i	-11	-5	0	i	68*	48	44
Cc1c(O)c(CN2CCCC2)cc2c1oc(=O)c1ccccc12	1	i	-6	-7	0	i	nt	nt	nt
Cc1cc(C(=O)NC(Cc2c[nH]c3ccccc23)C(=O)O)c(C)o1 (centres undefined)	1	i	11	-13	0	i	nt	nt	nt

Bioassay records as filed in PubChem.
